Compound activity (PubChem BioAssay)
Giardia FBPA inh = qHTS Assay for Inhibitors of Fructose-1,6-bisphosphate Aldolase from Giardia Lamblia | AID 2451, 2010 | purified Giardia FBPA | Potency, µM (doses to about 59.6 µM), inactives show top-dose activity, negative = inhibition, usual class: inhibitors | A8B2U2 | 0.71% of 290,000 active; further: potency means the concentration at half of the fitted maximal effect; on the % scale 0 is the no-effect control and ±100 the full control effect; nearly all actives have a fitted effect of over 55% in size
Target sequence (A8B2U2 whole entry, looked up): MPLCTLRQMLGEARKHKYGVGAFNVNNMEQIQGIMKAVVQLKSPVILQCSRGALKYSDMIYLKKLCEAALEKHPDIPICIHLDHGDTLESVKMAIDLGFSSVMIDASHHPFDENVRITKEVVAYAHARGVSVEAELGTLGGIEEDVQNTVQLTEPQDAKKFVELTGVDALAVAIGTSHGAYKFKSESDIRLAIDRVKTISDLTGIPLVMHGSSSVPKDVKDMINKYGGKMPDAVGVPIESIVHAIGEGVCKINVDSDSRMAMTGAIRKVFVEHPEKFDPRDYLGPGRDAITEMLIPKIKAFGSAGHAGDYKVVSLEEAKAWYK
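Giardia FBPA (40 nM reagent) was preincubated 10 min at RT with compound (up to 57.5 uM final), then substrate plus GAPDH/TPI/NAD/arsenate coupling system with diaphorase/resazurin was added; resorufin fluorescence (525/598 nm) was read after 20 min.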
Tb PYK inh = qHTS of Trypanosoma Brucei Inhibitors; Potency, µM (titrated, usually from 76.8 µM), without a hit: at the top dose activity, negative = inhibition, hits mostly inhibitors; pyruvate kinase (Trypanosoma brucei), Q57TT1; TbPYK enzyme, Kinase-Glo Plus ATP luminescence, 45 min; AID 624173, 2012; 0.12% of 410,000 active; further: potency means the concentration at half of the fitted maximal effect; on the % scale 0 is the no-effect control and ±100 the full control effect; nearly all actives have a fitted effect of over 50% in size
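Enzyme and substrate buffer are dispensed first and compound is pin-transferred. ADP at 130 uM final then starts the reaction, which runs 45 min at room temperature. Detection reagent is added for 10 min before luminescence is imaged.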
Shiga inhibitor = A qHTS for Small Molecule Inhibitors of Shiga Toxin | inhibition, % at 38.7 µM | 9.2% of 290,000 active | Vero cells, Shiga toxin protein synthesis inhibition reporter; in the data active means inhibition mostly above about 28%, no sharp cut-off; inactive means mostly below about 43%; further: 0% is about no effect
Sm TGR block = qHTS Assay for the Inhibitors of Schistosoma Mansoni Peroxiredoxins; Schistosoma mansoni thioredoxin glutathione reductase (TGR), Q962Y6; purified TGR, DTNB reduction, TNB absorbance 405 nm; Potency, µM (highest dose often 114 µM), for inactives: at the highest dose activity change, negative = inhibition, actives largely listed as inhibitors; 3% of 360,000 active; AID 485364, 2010; further: potency means the concentration at half of the fitted maximal effect; on the % scale 0 is the no-effect control and ±100 the full control effect; nearly all actives have a fitted effect of over 60% in size
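First, TGR (20 nM dispensed) and NADPH were mixed with compound. Second, a 15 min room-temperature incubation followed. Third, further NADPH and then DTNB were added to start the reaction. Finally, TNB absorbance was monitored kinetically.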
LmPK inhibitor = qHTS Assay for Inhibitors of Leishmania Mexicana Pyruvate Kinase (LmPK); purified LmPK, Kinase-Glo ATP luminescence, 1 h; Potency, µM (highest dose often 57.5 µM), inactives show top-dose activity change, negative = inhibition, most hits filed as inhibitors; 0.37% of 290,000 active; AID 1721, 2009; further: potency means the concentration at half of the fitted maximal effect; on the % scale 0 is the no-effect control and ±100 the full control effect
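In 50 mM imidazole pH 7.2 with 7 mM MgCl2, LmPK (0.1 nM) turned over PEP (0.5 mM) and ADP (0.1 mM) for 1 h at room temperature. Luciferase read-out of ATP.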
CHX counter = Cycloheximide Counterscreen for Small Molecule Inhibitors of Shiga Toxin; cell reporter, cycloheximide protein synthesis inhibition counterscreen; max response, %; 12% of 300,000 active; in the data active means max response mostly above about 13%, no sharp cut-off; inactive means mostly below about 14%; further: read at 38.3 µM for the half of the compounds with a filed dose; 0% is about no effect
Starred values were filed as active, the others as inactive; ? = inconclusive; nt = not tested or not shown; + = active, no number; [ ] = remark or other dose. The entries come from a sample that favours hits as a whole. Unless noted, the call rests on the fitted dose curve; in most records, active means well fitted curve in the direction sought with a large enough effect; inconclusive means small, poorly fitted or top-dose-only effect, or another doubt; inactive means no such curve, though single readings can be large; an effect the other way counts as inactive or inconclusive.

SMILES	Giardia FBPA inh	Tb PYK inh	Shiga inhibitor	Sm TGR block	LmPK inhibitor	CHX counter
O=C(COc1ccc([N+](=O)[O-])cc1)Nc1ccc(NC(=O)c2ccccc2)cc1	nt	-4.1%	2.6	0.8%	2.8%	-1.1
O=C(Nc1nnc(SCc2ccc(F)cc2)s1)c1ccc2ncsc2c1	?	-12.9%	+	-17.2%	4.0%	65.2*
CCCCOc1ccc(CN2CCN(CCO)CC2)cc1	-10.5%	-4.9%	24.2	-14.7%	0.3%	28.6*
O=C(CC1C(=O)NCCN1Cc1cccc(C(F)(F)F)c1)NC1CCCCCC1 (centres undefined)	nt	-5.6%	-32.1	22.4µM*	-13.5%	-1.4
S=c1[nH]c2ccccc2n1CCOc1ccccc1	5.6%	?	nt	-0.5%	-2.5%	20.8*
Oc1ccc(/C=N/Nc2cccc3cccnc23)c(O)c1	-14.7%	-9.5%	102.4*	-5.7%	-15.0%	59.1*
O=C(Nc1cc2ccccc2oc1=O)c1ccccc1	6.2%	-16.0%	87.1*	23.3%	4.47µM*	31.2*
O=C1c2cccc3c(O)ccc(c23)C(=O)N1Cc1ccco1	?	-5.9%	16.7	6.31µM*	11.1%	-2.4
O=C(/C=C/c1ccccc1)Nc1ccc2c(c1)OCCO2	-27.6%	-0.4%	30.4	4.0%[57.1 µM]	-25.5%	25.2*
CCOC(=O)c1cc(C)n(CC2CCC(C(=O)Nc3ccc(Cl)cc3)CC2)c1C (centres undefined)	nt	-13.3%	nt	-1.5%	nt	nt
CC(C)(C)c1ccc(/C=N/NC(=O)C2CCCC2)cc1	nt	3.9%	132.9*	3.5%	0.3%	50.6*
Cc1cc(C(=O)NCC(c2ccco2)N(C)C)ccc1[N+](=O)[O-] (centres undefined)	-7.6%	-2.2%	-4.0	-18.9%	4.5%	8.9*
O=C(NCCc1c[nH]c2ccccc12)c1cc(Cl)c2c(c1)OCO2	-9.6%	-0.6%	96.1*	-0.2%	3.1%	48.4*
Cc1ccc(N(CC(O)CN2CCOCC2)S(=O)(=O)c2ccc([N+](=O)[O-])cc2)cc1 (centres undefined)	5.5%	-4.8%	-2.7	-26.1%	0.9%	-0.1
COc1cccc2sc(Nc3nc4ccc(NC(C)=O)cc4s3)nc12	-5.1%	-7.7%	44.0*	-10.3%	-2.9%	21.8*
Cc1ccccc1NS(=O)(=O)c1cccc2nsnc12	-1.4%	-9.7%	-3.7	2.6%	-1.2%	-3.1
CC(NS(=O)(=O)c1c(N)n(C)c(=O)n(C)c1=O)c1ccccc1 (centres undefined)	nt	-8.8%	57.4*	-6.2%	-3.7%	29.4*
CN(C)c1ccc(CNC(=O)c2ccc(Cn3c(=O)c4cccn4c4cccnc43)cc2)cc1	nt	-3.9%	nt	-1.3%	nt	nt
Cc1cccc(/N=C/c2c(O)ccc3oc4c(c23)CCCC4)n1	-1.0%	3.9%	-0.8	-11.9%	2.4%	-4.2
CCN(c1ccccc1)S(=O)(=O)c1ccc(OC)c(NC(=O)c2cc(Cl)ccn2)c1	nt	5.3%	nt	44.7µM*	nt	nt
CN(C(=O)Nc1ccccc1)C1CCCCC1	1.1%	1.1%	67.3	10.8%	2.2%	13.6
Cc1ccc(NC(=O)C(=O)NCc2ccccn2)cc1	2.8%	-3.1%	87.2*	-3.7%	-1.6%	29.4*
CC(=O)Nc1ccccc1NC(=O)C/C(C)=N/NC(=O)C1CCCCC1	3.5%	3.8%	1.7	3.6%	-2.8%	14.6
Cc1ccc(OCC(=O)c2cc(C)n(CC(F)(F)F)c2C)c([N+](=O)[O-])n1	-1.2%	-6.2%	27.1	-26.3%	1.1%	-2.1
CN(CC(=O)Nc1ccc(Cl)c(Cl)c1)C(=O)c1cccc2cccnc12	nt	6.0%	nt	0.3%	nt	nt
SMILES	Giardia FBPA inh	Tb PYK inh	Shiga inhibitor	Sm TGR block	LmPK inhibitor	CHX counter
CN1c2ccccc2C(=O)NC1c1ccc(Cl)cc1 (centres undefined)	-1.3%	-10.6%	36.6	-12.2%	-3.4%	11.6*
CCCCCOC(=O)c1ccc(OC(=O)c2sc3ncn(Cc4cccc(F)c4)c(=O)c3c2C)cc1	nt	-12.0%	nt	10.7%	nt	nt
N#Cc1c2n(c(=S)n(-c3ccccn3)c1=O)CCCCC2	-23.5%	-4.9%	24.8	-29.5%	2.3%	16.2*
Cc1cc(C=C2C(=O)NC(=S)NC2=O)c(C)n1C1CCCC1	-8.3%	-26.4%	70.7*	-15.6%	-10.9%	43.4*
O=C(Cc1c(F)cccc1Cl)Nc1ccccc1-c1ccccc1	4.7%	-0.5%	0.9	1.1%	6.5%	-4.2
CC(C)(O)c1[nH]c2ccc(C(F)(F)F)cc2c1C(C)(C)O	5.2%	-0.5%	19.7	-21.7%	4.0%	7.9*
Cc1ccccc1C(=O)c1cccn1CC(=O)NCCCN1CC(C)CC(C)C1 (centres undefined)	2.0%	-6.6%	-8.9	-2.2%	-0.6%	-3.3
COc1ccc(-c2nnc(SC)o2)c(OC)c1	1.1%	-8.6%	71.6*	1.3%	2.9%	21.1*
COc1ccc(-c2csc(NC(=S)NC(=O)/C=C/c3ccco3)n2)cc1Br	-10.5%	0.9%	-3.7	-32.5%	1.6%	-1.3
CC1CCN(C2CC(=O)N(c3ccccc3)C2=O)CC1 (centres undefined)	4.6%	-1.7%	-4.1	28.2µM*	-0.2%	7.5
Cn1c(SCc2ccc(F)cc2)nc2ccc(C(=O)NCc3ccc(F)cc3)cc21	nt	-3.4%	nt	5.7%	nt	nt
COc1ccc(-c2nc(CN(CC3CCC(=O)N3)C(C)C)c(C)o2)c(C)c1C (centres undefined)	0.3%	1.3%	86.7*	13.9%	0.1%	24.8*
Cc1nc2cnc(N3CCOCC3)nc2n(C[C@H]2CCCO2)c1=O	3.7%	nt	nt	nt	nt	nt
COc1ccc(-c2cnn3cc(-c4cccc(Cl)c4)cnc23)cc1	6.5%	-10.4%	-8.7	-22.3%	5.9%	-5.9
Nc1cccc2c1C(=O)N(C(=O)c1ccco1)C2=O	7.6%	-19.8%	2.4	-21.0%	8.5%	-3.0
Fc1ccccc1OCCSc1ncnc2nc[nH]c12	2.3%	-3.3%	76.5*	nt	0.9%	35.6*
CCCCOc1ccc(CSc2nncn2N)cc1	8.7%	-4.4%	64.7*	9.0%	-1.8%	30.6*
COc1ccc(-n2ncc3c2CC(C)(C)CC3NC(=O)Cc2nonc2C)cc1 (centres undefined)	nt	1.0%	0.8	-12.2%	7.1%	-2.7
O=C(Nc1ccc2c(c1)OCCO2)c1cc(-c2ccccc2)nc2ccccc12	2.5%	0.8%	-15.8	9.9%	-7.2%	15.9
CCN(CC)CCn1c(=N)n(CC(=O)c2ccc(C)cc2)c2ccccc21	-3.0%	2.3%	nt	-27.8%	-1.9%	27.0*
